The source made the active and inactive calls. How the source made its calls: active means hit-call score of the fitted dose curve at least 0.9, where 1 is the maximum; inactive means score below 0.9.
What was measured:
Conditions in all cases: mRNA level, 48 h; actives raise or lower the signal
[1] = read-out: Bcl-2 (BAD) gene, BAD (gene 572); test: LTEA_HepaRG_BAD: Life Technologies and Expression Analysis (LTEA) Assay for Bcl-2 (BAD) gene using HepaRG (AID 2283469)
Procedure, shortened: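 HepaRG, 48 h exposure, 8-pt half-log curve from 100 uM in 0.5% DMSO, duplicates. Readout: TaqMan qRT-PCR for BAD mRNA, housekeeping-normalised (ACTB/GAPDH/POLR2A); gain or loss fitted against DMSO baseline.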

[2] = read-out: Bcl-2 (BAX) gene, BAX (gene 581); test: LTEA_HepaRG_BAX: Life Technologies and Expression Analysis (LTEA) Assay for Bcl-2 (BAX) gene using HepaRG (AID 2283470)
Procedure, shortened: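 qRT-PCR read-out of BAX mRNA, normalized to three housekeeping genes, after 48 h chemical exposure of human HepaRG cells in serum-free induction medium; eight-point half-log series, top 100 uM, 0.5% DMSO vehicle; bidirectional fit versus DMSO.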

[3] = read-out: adenosine kinase (ADK) gene, ADK (gene 132); test: LTEA_HepaRG_ADK: Life Technologies and Expression Analysis (LTEA) Assay for adenosine kinase (ADK) gene using HepaRG (AID 2283471)
Procedure, shortened: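 Differentiated HepaRG cells dosed 48 h in serum-free induction medium, 0.5% DMSO vehicle, eight half-log concentrations from 100 uM, in duplicate. ADK mRNA by TaqMan qRT-PCR normalised to ACTB, GAPDH, POLR2A; bidirectional fit versus DMSO.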

[4] = read-out: Alpha-fetoprotein (AFP) gene, AFP (gene 174); test: LTEA_HepaRG_AFP: Life Technologies and Expression Analysis (LTEA) Assay for Alpha-fetoprotein (AFP) gene using HepaRG (AID 2283472)
Procedure, shortened: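 qRT-PCR (Fluidigm TaqMan) readout of AFP transcript, normalized to three housekeeping genes, fitted bidirectionally against 0.5% DMSO baseline. HepaRG cells received chemicals for 48 h in serum-free induction medium, top concentration 100 uM, half-log steps.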

BCL2L11 (gene 10018) = test: LTEA_HepaRG_BCL2L11: Life Technologies and Expression Analysis (LTEA) Assay for Bcl-2 (BCL2L11) gene using HepaRG (AID 2283473)
Procedure, shortened: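 Read-out is BCL2L11 transcript level by qRT-PCR, normalized to three housekeeping genes and fitted bidirectionally against 0.5% DMSO vehicle. HepaRG cells received chemicals for 48 h in serum-free induction medium, 100 uM down in half-log dilutions.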

[5] = read-out: Apolipoprotein A-V (APOA5) gene, APOA5 (gene 116519); test: LTEA_HepaRG_APOA5: Life Technologies and Expression Analysis (LTEA) Assay for Apolipoprotein A-V (APOA5) gene using HepaRG (AID 2283474)
Procedure, shortened: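 Readout is APOA5 transcript level by qRT-PCR on Fluidigm dynamic arrays, normalized to three housekeeping genes. HepaRG cultures received chemicals for 48 h at up to 100 uM (half-log steps, 0.5% DMSO), with gain or loss scored relative to DMSO.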

[6] = read-out: Apoptosis regulator Bcl-2 (Homo sapiens) (UniProt P10415); test: LTEA_HepaRG_BCL2: Life Technologies and Expression Analysis (LTEA) Assay for Bcl-2 gene using HepaRG (AID 2283475)
Procedure, shortened: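 qRT-PCR read-out (Fluidigm TaqMan) of BCL2 transcript, normalised to three housekeeping genes, after 48 h chemical exposure of HepaRG cells; 8-point half-log series, top 100 uM, 0.5% DMSO vehicle. Gain or loss of signal fitted relative to DMSO baseline.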

[7] = read-out: Bcl-2 (BID) gene, BID (gene 637); test: LTEA_HepaRG_BID: Life Technologies and Expression Analysis (LTEA) Assay for Bcl-2 (BID) gene using HepaRG (AID 2283476)
Procedure, shortened: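 HepaRG, 48 h exposure, 8-pt half-log series, top 100 uM, 0.5% DMSO vehicle, duplicates. Readout: BID mRNA by TaqMan qRT-PCR; housekeeping-normalized; bidirectional curve fit vs DMSO baseline.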

Caspase-3 (Homo sapiens) = Caspase-3 (Homo sapiens) (UniProt P42574); test: LTEA_HepaRG_CASP3: Life Technologies and Expression Analysis (LTEA) Assay for cysteine-aspartic acid protease (CASP3) using HepaRG (AID 2283477)
Procedure, shortened: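 Read-out is CASP3 mRNA level by TaqMan qRT-PCR in human HepaRG cells after 48 h chemical exposure. Eight half-log concentrations topping at 100 uM were tested in 0.5% DMSO; gain or loss was fitted relative to DMSO.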

[8] = read-out: Cytochrome P450 (CYP24A1), CYP24A1 (gene 1591); test: LTEA_HepaRG_CYP24A1: Life Technologies and Expression Analysis (LTEA) Assay for Cytochrome P450 (CYP24A1) using HepaRG (AID 2283478)
Procedure, shortened: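 HepaRG, 48 h chemical exposure, 8-pt half-log CRC from 100 uM, 0.5% DMSO vehicle, duplicates. Endpoint: CYP24A1 mRNA by Fluidigm TaqMan qRT-PCR, normalized ACTB/GAPDH/POLR2A; gain/loss fit vs DMSO.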

[9] = read-out: Cytochrome P450 (CYP1A2), CYP1A2 (gene 1544); test: LTEA_HepaRG_CYP1A2: Life Technologies and Expression Analysis (LTEA) Assay for Cytochrome P450 (CYP1A2) using HepaRG (AID 2283479)
Procedure, shortened: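 CYP1A2 transcript induction or loss, quantified by Fluidigm qRT-PCR against three housekeeping genes, was fitted bidirectionally against 0.5% DMSO controls. Human HepaRG cells received eight half-log concentrations from 100 uM over 48 h.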

[10] = read-out: cysteine-aspartic acid protease (CASP8), CASP8 (gene 841); test: LTEA_HepaRG_CASP8: Life Technologies and Expression Analysis (LTEA) Assay for cysteine-aspartic acid protease (CASP8) using HepaRG (AID 2283480)
Procedure, shortened: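 qRT-PCR readout of CASP8 mRNA, normalized to three housekeeping genes, after 48 h chemical exposure of HepaRG cells; 8-point half-log series, top 100 uM, 0.5% DMSO vehicle. Bidirectional curve fitting against DMSO baseline.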

[11] = read-out: Cytochrome P450 (CYP2B6), CYP2B6 (gene 1555); test: LTEA_HepaRG_CYP2B6: Life Technologies and Expression Analysis (LTEA) Assay for Cytochrome P450 (CYP2B6) using HepaRG (AID 2283481)
Procedure, shortened: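 HepaRG cells plated 48 h, switched to serum-free induction medium, then dosed 48 h (8 points, half-log from 100 uM, 0.5% DMSO). RNA isolated; CYP2B6 expression measured by qRT-PCR; gain or loss fitted relative to DMSO.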

[12] = read-out: Cytochrome P450 2C19 (Homo sapiens) (UniProt P33261); test: LTEA_HepaRG_CYP2C19: Life Technologies and Expression Analysis (LTEA) Assay for CYP2C19 using HepaRG (AID 2283482)
Procedure, shortened: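 Transcript levels of CYP2C19 were quantified by qRT-PCR after HepaRG cells were treated for 48 hours with test chemicals up to 100 uM (eight half-log concentrations, 0.5% DMSO vehicle). Gain or loss of signal was fitted relative to DMSO.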

CYP2C8 (gene 1558) = test: LTEA_HepaRG_CYP2C8: Life Technologies and Expression Analysis (LTEA) Assay for CYP2C8 using HepaRG (AID 2283483)
Procedure, shortened: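 HepaRG (human liver line), 48 h chemical exposure, 8-pt half-log series from 100 uM, 0.5% DMSO vehicle. Readout: CYP2C8 transcript by qRT-PCR, housekeeping-normalized. Bidirectional fit vs DMSO baseline.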

CYP2C9 (gene 1559) = test: LTEA_HepaRG_CYP2C9: Life Technologies and Expression Analysis (LTEA) Assay for CYP2C9 using HepaRG (AID 2283484)
Procedure, shortened: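 HepaRG, 48 h dosing, 8-pt half-log series, top 100 uM, 0.5% DMSO vehicle. Read-out: CYP2C9 transcript by TaqMan qRT-PCR, housekeeping-normalized (ACTB/GAPDH/POLR2A). Gain or loss fitted vs DMSO baseline.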

CYP2E1 (gene 1571) = test: LTEA_HepaRG_CYP2E1: Life Technologies and Expression Analysis (LTEA) Assay for CYP2E1 using HepaRG (AID 2283485)
Procedure, shortened: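 CYP2E1 transcript was measured by TaqMan qRT-PCR in human HepaRG cultures after 48 h chemical exposure (top 100 uM, half-log steps, 0.5% DMSO vehicle). Housekeeping-gene normalization; gain or loss fitted relative to DMSO baseline.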

CYP4A11 (gene 1579) = test: LTEA_HepaRG_CYP4A11: Life Technologies and Expression Analysis (LTEA) Assay for CYP4A11 using HepaRG (AID 2283486)
Procedure, shortened: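 HepaRG, 48 h chem exposure, 8 conc (100 uM top, half-log), 0.5% DMSO vehicle; qRT-PCR readout, housekeeping-gene normalized; bidirectional curve fit vs DMSO baseline.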

[13] = read-out: Cytochrome P450 3A4 (Homo sapiens) (UniProt P08684); test: LTEA_HepaRG_CYP3A4: Life Technologies and Expression Analysis (LTEA) Assay for CYP3A4 using HepaRG (AID 2283487)
Procedure, shortened: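 Differentiated HepaRG cells in serum-free induction medium exposed in duplicate for 48 h to 8 half-log concentrations up to 100 uM in 0.5% DMSO. CYP3A4 mRNA measured by qRT-PCR normalized to ACTB, GAPDH and POLR2A; bidirectional fit versus DMSO.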

[14] = read-out: DNA damage-inducible transcript 3 (DDIT3), DDIT3 (gene 1649); test: LTEA_HepaRG_DDIT3: Life Technologies and Expression Analysis (LTEA) Assay for DNA damage-inducible transcript 3 (DDIT3) using HepaRG (AID 2283488)
Procedure, shortened: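 qRT-PCR readout (Fluidigm TaqMan), housekeeping-normalized to ACTB, GAPDH, POLR2A. HepaRG cells, 48 h exposure, 8-point half-log series from 100 uM in 0.5% DMSO, duplicates. Gain or loss of signal fitted against DMSO baseline.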

Measured: AC50

Sequence of Caspase-3 (Homo sapiens) (P42574 whole entry, looked up): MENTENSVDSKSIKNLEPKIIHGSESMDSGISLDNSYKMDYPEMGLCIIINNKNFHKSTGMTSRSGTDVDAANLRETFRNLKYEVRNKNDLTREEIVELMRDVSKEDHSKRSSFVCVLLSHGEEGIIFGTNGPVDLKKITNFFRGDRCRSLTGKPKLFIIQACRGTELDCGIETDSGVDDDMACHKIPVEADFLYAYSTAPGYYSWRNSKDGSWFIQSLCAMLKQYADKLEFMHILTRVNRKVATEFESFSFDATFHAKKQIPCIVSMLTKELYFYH
Sequence of Cytochrome P450 2C19 (Homo sapiens) (P33261 whole entry, looked up): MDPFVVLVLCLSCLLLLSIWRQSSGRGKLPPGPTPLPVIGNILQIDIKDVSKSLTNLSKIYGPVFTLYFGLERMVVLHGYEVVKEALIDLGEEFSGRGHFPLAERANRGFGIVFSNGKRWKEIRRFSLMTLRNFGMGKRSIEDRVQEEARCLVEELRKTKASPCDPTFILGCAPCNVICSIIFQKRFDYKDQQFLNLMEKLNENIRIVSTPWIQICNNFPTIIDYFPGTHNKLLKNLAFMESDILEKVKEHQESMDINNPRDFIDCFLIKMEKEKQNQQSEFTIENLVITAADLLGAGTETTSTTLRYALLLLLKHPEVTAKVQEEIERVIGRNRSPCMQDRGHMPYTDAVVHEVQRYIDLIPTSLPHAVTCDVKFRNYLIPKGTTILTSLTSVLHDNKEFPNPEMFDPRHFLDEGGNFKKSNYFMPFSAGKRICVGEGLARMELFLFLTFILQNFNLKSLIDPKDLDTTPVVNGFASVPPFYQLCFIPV
Sequence of Cytochrome P450 3A4 (Homo sapiens) (P08684 whole entry, looked up): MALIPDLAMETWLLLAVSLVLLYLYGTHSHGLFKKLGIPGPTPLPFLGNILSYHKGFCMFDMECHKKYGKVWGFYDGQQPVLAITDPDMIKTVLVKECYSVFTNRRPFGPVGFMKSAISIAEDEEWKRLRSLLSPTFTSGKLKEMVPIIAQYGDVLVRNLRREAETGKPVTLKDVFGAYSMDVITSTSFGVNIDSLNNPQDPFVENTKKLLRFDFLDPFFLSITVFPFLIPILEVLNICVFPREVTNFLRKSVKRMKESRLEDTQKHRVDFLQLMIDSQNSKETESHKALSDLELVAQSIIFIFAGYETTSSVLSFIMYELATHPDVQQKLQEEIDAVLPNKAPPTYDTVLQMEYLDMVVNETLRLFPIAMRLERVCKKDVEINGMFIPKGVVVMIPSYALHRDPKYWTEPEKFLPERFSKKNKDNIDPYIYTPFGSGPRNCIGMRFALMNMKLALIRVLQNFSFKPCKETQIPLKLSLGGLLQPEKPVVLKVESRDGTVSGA
Sequence of Apoptosis regulator Bcl-2 (Homo sapiens) (P10415 whole entry, looked up): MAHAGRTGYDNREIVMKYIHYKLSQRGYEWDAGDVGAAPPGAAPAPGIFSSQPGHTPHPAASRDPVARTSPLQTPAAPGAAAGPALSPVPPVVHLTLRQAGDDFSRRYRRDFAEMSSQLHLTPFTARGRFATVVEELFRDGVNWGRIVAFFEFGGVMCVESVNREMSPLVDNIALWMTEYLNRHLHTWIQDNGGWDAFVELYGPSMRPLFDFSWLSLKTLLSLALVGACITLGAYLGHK

CCC(C)n1c(=O)[nH]c(C)c(Br)c1=O (configuration not stated)
active: [4] 35.5 µM | BCL2L11 (gene 10018) 20.7 µM | [9] 8.92 µM | [11] 1.19 µM | CYP2C8 (gene 1558) 50 µM | CYP2E1 (gene 1571) 20.6 µM | CYP4A11 (gene 1579) 13.5 µM
not listed: [14]
inactive: all other assays above

Cn1c(-c2ccccc2)cc(-c2ccccc2)[n+]1C
inactive: [1] | [2] | BCL2L11 (gene 10018) | [8]
active: [3] 82.1 µM | [4] 39.5 µM | [5] 63.8 µM | [6] 13.3 µM | [7] 80 µM | Caspase-3 (Homo sapiens) 50 µM | [9] 13.2 µM | [11] 11.3 µM | [12] 50 µM | CYP2C8 (gene 1558) 13.5 µM | CYP2C9 (gene 1559) 19.5 µM | CYP2E1 (gene 1571) 24.5 µM | CYP4A11 (gene 1579) 20.3 µM | [13] 50 µM | [14] 13.5 µM

CCSC(=O)N1CCCCCC1
active: [11] 2.93 µM | [13] 30 µM
not listed: [10]
inactive: all other assays above

Cc1cnc(C2=NC(C)(C(C)C)C(=O)N2)c(C(=O)O)c1 (configuration not stated)
not listed: [4]
inactive: all other assays above

CCCCOCN(C(=O)CCl)c1c(CC)cccc1CC
active: [11] 40 µM | [12] 50 µM | CYP4A11 (gene 1579) 50 µM | [13] 27.7 µM
not listed: [4]
inactive: all other assays above

COP(=S)(OC)Oc1ccc([N+](=O)[O-])c(C)c1
active: [8] 0.00316 µM | [9] 50 µM | [11] 4.75 µM
not listed: [10]
inactive: all other assays above

CNC(=O)N(C)c1nnc(C(C)(C)C)s1
active: [9] 50 µM | [11] 31.6 µM
not listed: CYP2E1 (gene 1571)
inactive: all other assays above

CC(C)NC(=O)N1CC(=O)N(c2cc(Cl)cc(Cl)c2)C1=O
active: [4] 13.2 µM | [5] 22.7 µM | [9] 8.18 µM | [11] 3.63 µM | CYP2E1 (gene 1571) 13.2 µM | [13] 2.97 µM
not listed: [10] | CYP4A11 (gene 1579)
inactive: all other assays above

N#Cc1c(Cl)cccc1Cl
active: [11] 12.1 µM
not listed: [10]
inactive: all other assays above

CCCN(CC)CC1COC2(CCC(C(C)(C)C)CC2)O1 (configuration not stated)
active: [11] 50 µM
not listed: [10]
inactive: all other assays above

O=P(O)(O)CCCl
active: [12] 0.396 µM
not listed: [10]
inactive: all other assays above

CCCCC(C#N)(Cn1cncn1)c1ccc(Cl)cc1 (configuration not stated)
active: [4] 67 µM | [9] 19.3 µM | [11] 3.06 µM | [12] 5.75 µM | CYP2C8 (gene 1558) 12.1 µM | CYP2E1 (gene 1571) 50 µM | CYP4A11 (gene 1579) 41.5 µM | [13] 4.85 µM | [14] 67.8 µM
not listed: [10]
inactive: all other assays above
